# Compound activity: PubChem BioAssay, National Center for Advancing Translational Sciences (NCATS)
# Hits are enriched below; roughly 7.9% of the tested compounds scored in any of these assays.
# KB-V1 cytotox – KB-V1 MDR subline cytotoxicity; Potency, µM (titrated, usually from 46.1 µM), hits mostly cytotoxic; 400,000 compounds, 3.4% hits; KB-V1 MDR cells viability, CellTiter-Glo, 72 h; AID 1347076; also: nearly all actives have a fitted effect of over 60% in size
#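 Drug-selected KB-V1 cells, grown in DMEM lacking phenol red with 10% FBS, receive compound titrations; after three days at 37 degrees C, surviving cell ATP is quantified by CellTiter-Glo luminescence and responses normalized and curve-fitted.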
# KB-3-1 cytotox – kills parental KB-3-1 adenocarcinoma cells; Potency, µM (doses to about 46.1 µM), hits mostly cytotoxic; KB-3-1 viability, CellTiter-Glo ATP luminescence, 72 h; 400,000 compounds, 1.4% hits; also: nearly all actives have a fitted effect of over 60% in size
#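 Cytotoxicity measured as CellTiter-Glo luminescence after 72 h at 37 C. Compound titrations were pinned onto drug-naive KB-3-1 parental adenocarcinoma cells grown in DMEM with 10% FBS, and normalized data fitted to concentration-response curves.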
# SW480 rereplic – inducers of DNA re-replication in SW480 colon cancer cells. 340,000 compounds, 1.8% hits. SW480 DNA re-replication, Hoechst DNA content imaging, 48 h. AID 624297. Potency, µM (titrated, usually from 46.1 µM), actives largely listed as activators; also: nearly all actives have a fitted effect of over 55% in size
#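 First, 250 cells per well were seeded. Next, compound or vehicle (23 nL) was pinned in, plates sat 48 hr at 37 C. Finally Hoechst was added for 40 min before fluorescence scanning.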
# MCF10A rerep – DNA re-replication induction in MCF 10a cells; MCF 10A DNA re-replication, Hoechst nuclear intensity, 48 h; 350,000 compounds, 2.9% hits; Potency, µM (top dose mostly 46.1 µM), most hits filed as activators; also: nearly all actives have a fitted effect of over 50% in size
# HT1080 IDH1KD tx – HT-1080 IDH1 knockdown cell toxicity (counter line); HT-1080 IDH1 knockdown viability, ATP luminescence, 48 h; Potency, µM (series often up to 46.1 µM), actives largely listed as cytotoxic; 360,000 compounds, 2% hits
#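 Assay cells: HT-1080 with IDH1 knockdown, 750 per well, RPMI/5% FBS. Exposure: 48 h at 37 °C following 2 h pre-incubation. Read: CellTiter-Glo luminescence; fitted concentration-response, curve class assigned.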
# HT1080-NT tox – kills 2HG-producing HT-1080-NT fibrosarcoma cells; HT-1080-NT fibrosarcoma viability, CellTiter-Glo ATP luminescence, 48 h; Potency, µM (titrated, usually from 46.1 µM), hits mostly cytotoxic; 360,000 compounds, 1.6% hits;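 also: NT is the 2HG producing partner of a matched IDH1 knockdown line; nearly all actives have a fitted effect of over 55% in size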
#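 Compounds were tested in concentration-response format on HT-1080-NT cells for 48 hours at 37 degrees C. Cell viability came from CellTiter-Glo luminescence; curves were classified by r2, response magnitude and activity.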
# A number is an active result; - = inactive; ? = inconclusive; . = not tested or not shown; [ ] = remark or other dose. Calls follow the shape of the dose curve; as a rule, active = well fitted curve in the direction sought with a large enough effect; inconclusive = small, poorly fitted or top-dose-only effect, or another doubt; inactive = no such curve, though single readings can be large; an effect the other way counts as inactive or inconclusive.
SMILES,KB-V1 cytotox,KB-3-1 cytotox,SW480 rereplic,MCF10A rerep,HT1080 IDH1KD tx,HT1080-NT tox
Cc1ccc(C(=O)OCC(=O)N2C(C)CCCC2C)cc1S(=O)(=O)N1CCOCC1 (stereo not given),-,-,-,-,-,-
CCCOc1ccc(C(=O)Nc2nc(C)c(Cc3ccc4c(c3)OCO4)s2)cc1,-,?,?,?,?,-
COc1ccc(S(=O)(=O)Nc2cc(Cl)ccc2OC)cc1,5.8µM,3.66µM,2.91µM,3.26µM,?,6.51µM
Cc1cccc(/C=C/c2onc(C)c2S(=O)(=O)N2CCC(C(=O)N3CCCCCC3)CC2)c1,-,-,?,-,-,-
CCN=C1S/C(=C\c2ccc(-c3cccc(C(=O)O)c3)o2)C(=O)N1CC,-,-,5.8µM,?,-,-
COCCCNCCOCCOc1ccc(Cl)cc1C(C)(C)C,18µM,-,?,18µM,?,-
CCc1ccccc1N(C(=O)c1cccs1)C1C=CS(=O)(=O)C1 (stereo not given),-,-,?,2.6µM,-,-
CC(=O)c1cc(-c2ccccc2)n(CC(=O)NC2CCCCCC2)c1C,-,-,.,.,.,.
CCCCN(C)C(=O)c1sc(=O)n(Cc2ccccc2C#N)c1C,?,-,.,.,-,-
COc1cc(CC(=O)OCC(=O)N2C(C)CCCC2C)cc(OC)c1OC (stereo not given),-,-,-,-,-,-
CCn1cc(C(=O)NCc2ccccc2)c(=O)c2cc(F)c(N3CCN(C(=O)c4ccco4)CC3)cc21,?,?,-,?,?,21µM
CCc1ccc(C(=O)NNC(=O)c2cccc(S(=O)(=O)N3CCN(C)CC3)c2)cc1,-,-,-,-,-,-
O=S(=O)(Nc1cccc(S(=O)(=O)N2CCCCC2)c1)c1ccccc1F,-,-,?,?,-,-
Cc1nn(-c2nc3ccccc3[nH]2)c(N)c1-c1ccc(Cl)cc1,18.4µM,?,?,?,-,-
Oc1cccc(Nc2ncnc3sc4c(c23)CCCC4)c1,-,-,.,.,.,.
Cc1cc2c(cc1S(=O)(=O)CCC(=O)NC1CCCCC1C)OCC(=O)N2 (stereo not given),-,-,-,-,-,-
CCN(CC)c1ccc(N)cc1,-,?,?,?,15µM,8.2µM
O=C(Nc1ccc(S(=O)(=O)N2CCOCC2)cc1)c1ccc([N+](=O)[O-])s1,?,5.17µM,-,13µM,-,-
CCOc1ccccc1OCCNC1CCCC1,-,-,23.1µM,?,-,-
C/C=C1\NC(=O)[C@H](CC(N)=O)N(C)C(=O)C([C@@H](C)O)NC(=O)C(CCCc2ccc(OC)cc2)NC(=O)[C@H](C(C)C)NC(=O)/C(=C\C)NC(=O)[C@H](O)[C@@H](C[C@@H](O)CCCCCCC)NC(=O)[C@H](C)NC(=O)CN(C)C(=O)[C@H](CCC(N)=O)NC1=O (stereo not given in full),-,16µM,?,18µM,?,-
CSc1ccccc1NC(=O)Cn1c(-c2cscn2)nc2ccccc21,16µM,-,-,-,-,-
CC1CC(C)C(=NNC(N)=O)C(C(O)CC2CCC(=O)NC2=O)C1 (stereo not given),?,11.6µM,-,?,?,-
COc1cc(OC)nc(C(NC(=O)C2CCN(Cc3c[nH]c4ccccc34)CC2)c2ccc(Cl)cc2)n1 (stereo not given),?,?,.,.,-,5.8µM
Clc1ccccc1Cn1nnc2c(N3CCOCC3)nc(C3CC3)nc21,3.7µM,-,-,-,-,-
CCOC(=O)C1=C(c2ccccc2)NC(=S)NC1c1ccc(C)c([N+](=O)[O-])c1 (stereo not given),2.9µM,-,?,?,-,-
SMILES,KB-V1 cytotox,KB-3-1 cytotox,SW480 rereplic,MCF10A rerep,HT1080 IDH1KD tx,HT1080-NT tox
CC(C)N1C(=O)/C(=C\c2nc3ccccc3c(=O)[nH]2)c2ccccc21,-,18.4µM,?,?,?,?
CN(C(=O)CSc1nc2ccc(NC(=O)c3cccc(F)c3)cc2s1)c1ccccc1,9.2µM,?,.,.,.,.
OCC1(CCCc2ccccc2)CCN(Cc2cnc(N3CCOCC3)s2)CC1,?,20.6µM,-,?,-,-
Cc1cccc(N2CCN(C3(c4ccccc4)C(=O)c4ccccc4C3=O)CC2)c1C,-,-,.,.,.,.
COc1ccc(CNC(=O)c2sc3nc4n(c(=O)c3c2C)CCC4)cc1,-,-,.,.,.,.
CCOC(=O)N1CCN(CC(=O)Nc2c(C(=O)OC)[nH]c3ccc(Cl)cc23)CC1,2.3µM,16µM,-,-,-,-
CCOC(=O)c1c(C)n(CCO)c2ccc(O)cc12,-,-,-,-,-,-
COc1ccc(COc2ccsc2C(=O)Nc2ccc(Cl)c(Cl)c2)cc1,-,-,-,18µM,-,-
CCOc1cc(C(=O)Nc2cc(C)ccc2OC)ccc1OCC(=O)N1CCCCC1,7.31µM,-,-,-,-,-
CN(C)C(=O)c1ccc(NC(=O)CSc2nnc(-c3cccs3)n2N)cc1,?,-,-,-,-,-
CCOc1ccc(NC(=O)Cn2ccn3nc(-c4ccc(OC)c(OC)c4)cc3c2=O)cc1,-,-,.,.,.,.
COc1ccc(-c2cc(C(F)F)nc(-n3nc(C)cc3C)n2)cc1,23µM,-,-,-,-,-
CN1CCCC(CN2c3ccccc3Sc3ccccc32)C1 (stereo not given),?,-,?,-,21µM,?
O=C(OCC(=O)N1CCCc2ccccc21)c1cc(Cl)ccc1O,-,-,-,-,-,-
CC1(C)Cc2c(sc(NC(=O)COc3ccc(Cl)cc3Cl)c2C(N)=O)C(C)(C)N1,-,-,?,23µM,-,-
CN(C)S(=O)(=O)c1cccc(-c2nn(-c3ccccc3)cc2/C=C2\SC(=S)NC2=O)c1,?,?,-,?,10µM,?
COc1cccc(/C=N/Nc2nc(Nc3ccc([N+](=O)[O-])cc3)nc(N3CCCC3)n2)c1O,?,16.4µM,5.8µM,-,3.26µM,9.2µM
Cc1cc(NC(=O)COCc2cc(-c3ccc(F)cc3)on2)ccc1Br,-,?,.,.,.,.
O=C(CSc1ncnc2ccccc12)NCc1ccco1,-,-,-,-,-,-
CCOc1ccccc1C1CC(=O)NC2=C1C(=O)CCC2 (stereo not given),?,?,18µM,?,23µM,?
Cc1ccc(C(C)C)c(OCC(=O)Nn2c(C)nc3ccccc3c2=O)c1,-,-,-,-,-,-
Cc1ccc2c(CNCc3cccs3)c(C(=O)O)n(Cc3ccc(F)cc3)c2c1,-,12µM,.,.,.,.
O=C(O)C1CCN(c2nc(-c3ccccc3)c3cc(Br)ccc3n2)CC1,-,-,-,23.1µM,-,-
O=C(COC(=O)c1cc([N+](=O)[O-])ccc1N1CCOCC1)Nc1ccc(Cl)cc1,?,-,-,-,-,-
CCOc1ccc(C(=O)NC(C(=O)NCC(c2cccs2)N(C)C)C(C)C)cc1 (stereo not given),-,-,-,-,-,-
CN1CCC(N2CCN(C3CN(Cc4ccc(F)cc4)S(=O)(=O)C3)CC2)CC1 (stereo not given),-,-,.,.,-,-
Cc1cc(C)nc(/N=C(\N)Nc2ccc(OCCC(C)C)cc2)n1,?,?,-,?,23µM,15µM
CCc1ccc(CNC(=O)c2ccc(CS(=O)(=O)Cc3ccccc3C)o2)cc1,?,-,.,.,.,.
